Hits are enriched below; roughly 18% of the tested compounds scored in any of these assays.
TGFb SMAD3 inh: inhibitors of TGF-b signaling; HepG2 CAGA-GFP TGF-b/SMAD3 reporter, GFP fluorescence, 18 h; TGF-beta stimulated, 500 pg/mL final; Potency, µM (highest dose often 46.1 µM), inactives show at the highest dose activity, negative = inhibition, usual class: inhibitors; 410,000 compounds, 1.2% hits; AID 588855; also: potency is read from the fitted curve at half-maximal effect; % is scaled to controls: 0 for no effect and ±100 for the full control effect; nearly all actives have a fitted effect of over 65% in size
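TGF-beta reporter screen: HEPG2 CAGA-GFP, 1% FBS, 500 pg/mL TGF-beta final, 18 h; per-cell GFP summed per well; curves fitted and categorized by class.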
TDP1 cell noCPT: qHTS for Inhibitors of human tyrosyl-DNA phosphodiesterase 1 (TDP1): qHTS in cells in absence of CPT. DT40 Tdp1-/- hTDP1 cells, no CPT, ATP luminescence, 48 h. Potency, µM (highest dose often 46.2 µM), inactives show at the highest dose activity change, negative = growth inhibition, most hits filed as inhibitors. 420,000 compounds, 15% hits; also: potency is read from the fitted curve at half-maximal effect; % is scaled to controls: 0 for no effect and ±100 for the full control effect; nearly all actives have a fitted effect of over 55% in size
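Growth of hTDP1-complemented DT40 Tdp1-knockout cells is measured by ATP luminescence after at least 48 hr compound exposure at 37 °C, with DMSO substituting for the 20 nM CPT used in the parallel screen.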
TDP1 cell CPT: growth inhibition of DT40 Tdp1-/-;hTDP1 cells with camptothecin (screen for TDP1 inhibitors); chicken DT40 Tdp1-/-;hTDP1 cells + 20 nM CPT, ATP luminescence, 48 h; Potency, µM (top dose mostly 46.2 µM), without a hit: at the highest dose activity change, negative = growth inhibition, actives largely listed as inhibitors; 420,000 compounds, 12% hits; AID 686979; also: potency is read from the fitted curve at half-maximal effect; % is scaled to controls: 0 for no effect and ±100 for the full control effect; nearly all actives have a fitted effect of over 55% in size
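Cell growth measured by CellTiter-Glo luminescence after a minimum 48 h, 37 C compound exposure with 20 nM CPT in Tdp1-knockout DT40 cells stably expressing hTDP1, seeded 400/well; qHTS titration format.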
HepG2 tox: counter-screen for TGF-b inhibitors: cytotoxicity in HepG2 cells | HepG2 CAGA-GFP viability, ATP luminescence, 18 h | Potency, µM (top dose mostly 46.1 µM), inactives show at the top dose activity change, negative = cytotoxicity, usual class: cytotoxic | 410,000 compounds, 0.76% hits | AID 588856; also: potency is read from the fitted curve at half-maximal effect
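CellTiter-Glo luminescence gave cytotoxicity after 18 hours at 37 degrees C. The cells were HepG2 CAGA-GFP in 1% FBS DMEM, stimulated with 500 pg/mL TGF-beta after compound addition. %Activity was normalised to no-cell wells (complete cell-killing) and DMSO (no toxicity), and curves were fitted and classified.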
TDP1 inh: blocks human tyrosyl-DNA phosphodiesterase 1 | Q9NUW8 | recombinant TDP1, AlphaScreen DNA substrate cleavage | AID 485290 | 350,000 compounds, 0.28% hits | Potency, µM (top dose mostly 130 µM), inactives show at the top dose activity change, negative = inhibition, usual class: inhibitors; also: potency is read from the fitted curve at half-maximal effect; % is scaled to controls: 0 for no effect and ±100 for the full control effect; nearly all actives have a fitted effect of over 40% in size
Target sequence (Q9NUW8 whole entry, looked up): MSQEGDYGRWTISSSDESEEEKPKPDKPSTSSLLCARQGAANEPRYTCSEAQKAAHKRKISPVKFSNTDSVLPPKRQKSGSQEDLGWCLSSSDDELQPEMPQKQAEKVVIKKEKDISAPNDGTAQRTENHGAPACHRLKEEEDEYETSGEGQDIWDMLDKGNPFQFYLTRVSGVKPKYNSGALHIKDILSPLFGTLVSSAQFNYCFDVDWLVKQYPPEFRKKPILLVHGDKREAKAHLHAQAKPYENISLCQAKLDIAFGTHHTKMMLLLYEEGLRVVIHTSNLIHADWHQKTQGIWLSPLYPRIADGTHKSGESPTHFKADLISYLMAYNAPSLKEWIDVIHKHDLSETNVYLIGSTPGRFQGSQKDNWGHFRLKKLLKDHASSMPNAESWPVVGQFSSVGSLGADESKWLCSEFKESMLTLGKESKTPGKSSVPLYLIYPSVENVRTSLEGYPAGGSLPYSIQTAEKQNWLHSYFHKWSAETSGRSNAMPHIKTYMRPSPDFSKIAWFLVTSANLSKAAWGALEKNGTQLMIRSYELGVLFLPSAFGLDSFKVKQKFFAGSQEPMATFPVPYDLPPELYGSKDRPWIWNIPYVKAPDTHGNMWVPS
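Steps: enzyme plus compound, 15 min RT; add biotin/phosphotyrosine-FITC oligonucleotide (15 nM final), react 5 min; add donor/acceptor beads (10 ug/ml final), 10 min; read AlphaScreen. Tdp1 at 1 nM final.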
IL-1B inflam inh: inhibitors of inflammasome signaling (IL-1 beta secretion); activity change, % at 57.5 µM; 360,000 compounds, 4.7% hits; THP-1 LPS/ATP IL-1B secretion, AlphaLISA, 16 h; stronger effect = lower value; in the data active = activity change below about -50%; inconclusive = mostly about -30% to -49%; also: % is scaled to controls: 0 for no effect and ±100 for the full control effect
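THP-1 cells pretreated 1 hr with compounds (up to 57.5 uM final), then stimulated with LPS (250 ng/mL final) plus ATP (1.25 mM final); secreted IL-1B measured by AlphaLISA after 16 hr, decreased signal indicating inhibition.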
Starred values were filed as active, the others as inactive; ? = inconclusive; nt = no result shown; [ ] = dose if it differs, or a comment. Unless noted, calls follow the shape of the dose curve; as a rule, active = well fitted curve in the direction sought with a large enough effect; inconclusive = small, poorly fitted or top-dose-only effect, or another doubt; inactive = no such curve, though single readings can be large; an effect the other way counts as inactive or inconclusive.

SMILES | TGFb SMAD3 inh | TDP1 cell noCPT | TDP1 cell CPT | HepG2 tox | TDP1 inh | IL-1B inflam inh
Cc1cccc(-c2nnn3c2nc(NCCc2ccc(S(N)(=O)=O)cc2)c2ccccc23)c1 | -7% | 16µM* | 15µM* | -32% | 4% | -9
COc1cc(Cl)cc(/C=C/c2ccc3cccc(O)c3n2)c1OC | 4% | 23µM* | ? | -15% | nt | 34
COCCNc1ncncc1-c1ccccc1OC | nt | 4% | -27% | nt | nt | nt
CCC(=O)c1cn(CC(=O)NCc2cccnc2)c2ccccc12 | 6% | 1% | -1% | 7% | 2% | 24
Cc1cc(O)c2c(c1)C(=O)[C@@]13Oc4c5c(c(O)c6c(O)cc(C)cc46)C(=O)C[C@H](O)[C@H]5[C@@H]1[C@@H](O)CC(=O)C3=C2O | -21% | ? | 15µM* | -7% | nt | -5
COc1ccc(CNCCC(c2ccc(OC(C)C)cc2)c2ccccc2OC)cc1OC (stereo not given) | ? | 10µM* | 8.2µM* | -99% | nt | nt
Cc1cccc(C)c1NC(=O)CN(C)CCc1ccccc1 | -7% | ? | ? | 3% | nt | 28
Cc1ccc(C(=O)C(C)OC(=O)Cc2n[nH]c(=O)c3ccccc23)cc1 (stereo not given) | -12% | 18µM* | 12µM* | -13% | 1% | 9
Cc1ccc(C(=O)N2CCc3cc(CNC(=O)CCc4ccccc4)ccc32)cc1 | ? | ? | ? | -17% | 3% | nt
O=C(Oc1ccc2ccccc2c1Br)N1CCCCCC1 | ? | 21µM* | ? | -48% | -8% | 14
COc1ccc(-c2cc3ncc(C(C)=O)c(C)n3n2)cc1 | -9% | -12% | -3% | -20% | 0% | -14
O=C(Nc1ccc(O)c2c(=O)cc(-c3cccc(Cl)c3)oc12)c1ccc(F)cc1 | -1% | 13µM* | ? | -20% | nt | 33
CC(C)Cn1c(=O)c2ccccc2n2c(CCC(=O)N3CCN(c4ccccc4F)CC3)nnc12 | -27% | 23µM* | 23µM* | -11% | 0% | nt
CCCCN(CCCC)S(=O)(=O)c1ccc(NC(=O)c2ccc([N+](=O)[O-])cc2Cl)cc1 | -32% | 21µM* | ? | -9% | 2% | 0
COc1ccc(NC(=O)c2c(NC(=O)CNCc3ccco3)sc3c2CCC3)cc1 | 0% | -19% | -17% | -13% | 0% | 0
O=C1C2C(c3ccccc3)CC=CC2[C@H](c2cccc([N+](=O)[O-])c2)N1Cc1ccccc1 (stereo not given in full) | -4% | ? | 16µM* | -4% | 7% | 0
Cc1ccc(OCC(=O)OCC(=O)Nc2ccc3c(c2)OCO3)cc1C | -1% | -4% | -9% | 2% | 2% | 9
COc1ccc(C(=O)NC2CCN(CC(=O)NCc3cccc(OC)c3)CC2)cc1 | 3% | -10% | -13% | -11% | -2% | -9
O=C(CCc1nc2ccccc2c(=O)[nH]1)Nc1ccc(Cl)c(Cl)c1 | ? | ? | -23% | -46% | 1% | 0
Cc1ccc(S(=O)(=O)N2CC3(O)CN(C(=O)OC(C)C)N(C(=O)OC(C)C)CC3(OC(=O)NCc3ccccc3F)C2)cc1 (stereo not given) | ? | ? | ? | -31% | nt | -9
CCOC(=O)c1c(NC(C)=O)c2c3c(sc2n1Cc1nc(-c2ccccc2Cl)oc1C)CCCC3 | nt | ? | ? | -7% | -2% | nt
O=S(=O)(c1ccc2c(c1)OCCO2)N1CCN(c2nc(-c3cccnc3)nc3ccccc23)CC1 | nt | nt | nt | nt | 0% | nt
CC(=O)OC[C@H]1O[C@@H](n2ncc(=O)[nH]c2=O)[C@H](OC(C)=O)[C@@H]1OC(C)=O | 5% | 11µM* | ? | 2% | 5% | 92
COc1cc(CNC(=O)C2CCC(=O)N(C3CCCCCC3)C2)cc(OC)c1 (stereo not given) | 0% | 2% | -20% | -6% | 3% | 22
CC(C)(C)OC(=O)N(CCc1ccccc1)Cc1ccccc1OCc1cccc(NC(=O)/C=C/c2ccccc2)c1 | -10% | 7.3µM* | 9.2µM* | 2% | nt | -20
SMILES | TGFb SMAD3 inh | TDP1 cell noCPT | TDP1 cell CPT | HepG2 tox | TDP1 inh | IL-1B inflam inh
CC(C)(C)c1ccc2c(c1)N(CC(=O)N1CCOCC1)C(=O)CO2 | -11% | 5% | 5% | 14% | 1% | -9
Cc1cc(N2CCC(C)CC2)nc2ccc(NC(=O)Cc3c(F)cccc3Cl)cc12 | 14% | ? | ? | -13% | 6% | nt
CC(C)NC(=O)CCCN1C(=O)c2ccccc2Sc2ncccc21 | 2% | 6% | -6% | 3% | nt | -6
O=C1CCCc2c1[nH]c1ccccc21 | -11% | -3% | ? | -6% | 1% | 93
COc1ccc(/C=N\NC(=O)COc2ccc(C(C)(C)C)cc2)cc1Cn1nc(C)cc1C | 5.6µM* | 21µM* | ? | -63% | 7% | 13
COc1ccc(CCNc2cc(C)nc3c(-c4ccccc4)cnn23)cc1OC | 0% | 29µM* | ? | -8% | -2% | ?
COc1cc(NC(=O)CN2C(=O)COc3ccc(S(=O)(=O)N4CCCC4)cc32)cc(OC)c1 | -3% | ? | ? | -12% | 1% | -2
CC(C)(C)C(=O)NC(=S)NNC(=O)C(c1ccccc1)c1ccccc1 | -23% | 3.7µM* | 4.6µM* | -34% | 2% | 153
CCOc1cc2c(cc1OCC)C(c1ccc(OC)c(OC)c1)N(c1ccc(C(=O)O)cc1)C(=O)C2 (stereo not given) | 2% | -12% | 27% | 5% | 8% | -1
CC1CCCC(C)N1C(=O)COC(=O)/C=C/c1ccc(Br)o1 (stereo not given) | -20% | -10% | -17% | -8% | 11µM* | 12
CCn1cc(C(=O)NC2CCCc3c2cnn3-c2cccc(C)c2C)cn1 (stereo not given) | nt | nt | nt | nt | 0% | nt
OCc1ccccc1OCCCN1CCC(Cc2ccccc2)CC1 | 14% | ? | -1% | -17% | 5% | ?
COc1cccc(OC)c1C(=O)Oc1ccc2c(c1)O/C(=C\c1ccncc1)C2=O | ? | 12µM* | 18µM* | -31% | 8% | -101*
Cc1ccc2oc(C(=O)NCC(c3ccco3)N(C)C)c(C)c2c1 (stereo not given) | 5% | 4.1µM* | ? | 1% | 12% | 14
O=C1NC[C@H](Cc2ccc(O)cc2)N(C[C@@H]2CCCN2C[C@H](Cc2ccccc2)N2C[C@H](Cc3ccccc3)N(CCc3ccccc3)C(=O)C2=O)C1=O | nt | -17% | -8% | nt | nt | -8

Bioassay records deposited in PubChem by National Center for Advancing Translational Sciences (NCATS).
